Test results reported in PubChem BioAssay (NCATS).
Records with an inconclusive call do not appear. Active and inactive are the calls of the source. The call rests on the fitted dose curve; in most records, active means well fitted curve in the direction sought with a large enough effect; inconclusive means small, poorly fitted or top-dose-only effect, or another doubt; inactive means no such curve, though single readings can be large; an effect the other way counts as inactive or inconclusive.

Assays:
[1] = HPAF-II Cancer Cell Toxicity qHTS against the NCATS CANVASS Library (AID 1347346); further: potency means the concentration at half of the fitted maximal effect; nearly all actives have a fitted effect of over 55% in size
In short: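 HPAF-II cells at 1000 cells/well were treated with an 11-point concentration series for 72 hours at 37 degrees C. Viability read by CellTiter-Glo luminescence.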

[2] = OV-SAHO Cancer Cell Toxicity qHTS against the NCATS CANVASS Library (AID 1347348); further: nearly all actives have a fitted effect of over 55% in size; further: potency means the concentration at half of the fitted maximal effect
In short: (§1)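 Bortezomib titration and single-dose wells served as plate controls. Test compounds, 11 points, acted on 1000 cells/well for 72 h at 37 degrees C; CellTiter-Glo luminescence quantified remaining viable cells.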

[3] = U-118MG Cancer Cell Toxicity qHTS against the NCATS CANVASS Library (AID 1347351); further: series mostly up to about 38 µM
In short: as §1

[4] = COV-362 Cancer Cell Toxicity qHTS against the NCATS CANVASS Library (AID 1347352); further: series mostly up to about 38 µM
In short: (§2)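 Cells at 1000/well were given compound 4 h after plating in an 11-point series. Viability was read by CellTiter-Glo luminescence after 72 h at 37 degrees C.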

[5] = target: Nuclear receptor subfamily 1 group I member 3 (Homo sapiens) (UniProt Q14994); test: qHTS for Constitutive Androstane Receptor (CAR) Antagonist screened against the NCATS CANVASS Library (AID 1347372);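 further: cells stimulated with 50 nM CITCO agonist so inhibition reflects antagonism; series mostly up to about 46 µM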
Sequence of Nuclear receptor subfamily 1 group I member 3 (Homo sapiens) (Q14994 whole entry, looked up): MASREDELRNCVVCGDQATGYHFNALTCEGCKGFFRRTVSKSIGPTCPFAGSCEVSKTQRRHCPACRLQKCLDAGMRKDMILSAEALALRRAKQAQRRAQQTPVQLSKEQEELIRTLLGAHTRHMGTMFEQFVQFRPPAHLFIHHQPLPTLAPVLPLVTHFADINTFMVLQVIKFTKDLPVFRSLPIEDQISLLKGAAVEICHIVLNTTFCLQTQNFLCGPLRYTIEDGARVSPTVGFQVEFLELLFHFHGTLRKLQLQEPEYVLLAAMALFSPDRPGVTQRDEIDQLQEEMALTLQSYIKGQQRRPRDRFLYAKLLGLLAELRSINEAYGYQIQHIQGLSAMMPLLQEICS
In short: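 HepG2 cells stably carrying hCAR and a CYP2B6-2.2kb luciferase reporter were exposed to compounds plus 50 nM CITCO for 24hr at 37C. CAR activity was read by ONE-Glo luminescence, with viability measured first by CellTiter-Fluor.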

[6] = qHTS for Antimalaria activity screened against the NCATS CANVASS Library (AID 1347380); further: nearly all actives have a fitted effect of over 40% in size; further: potency means the concentration at half of the fitted maximal effect
In short: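 Red blood cells infected with P. falciparum Dd2 (2.5% hematocrit final, 0.3% parasitemia) were exposed to compounds in an 11-point qHTS series for 72 hr at 37C under 5% O2 and 5% CO2. Lysis buffer with SYBR Green was then added for 18 hr, and fluorescence was read at 485/535 nm.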

[7] = Secretion counterscreen for inhibitors of the SERCaMP assay screened against the NCATS CANVASS Library (AID 1347390);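 further: light from luciferase secreted into medium read as a measure of general secretion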; further: potency means the concentration at half of the fitted maximal effect
In short: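 Natural products are titrated in an 11-point series up to 77 uM onto SH-SY5Y-GLuc STOP cells for 20 h. Secreted reporter activity is measured as coelenterazine-driven luminescence, with Brefeldin A on each plate.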

[8] = Viability qHTS for inhibitors of the SERCaMP assay screened against the NCATS CANVASS Library (AID 1347400); further: nearly all actives have a fitted effect of over 70% in size; further: potency means the concentration at half of the fitted maximal effect
In short: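 SH-SY5Y-GLuc SERCaMP MJH297-derived cells, 1000/well, plated 4 h, then exposed to compounds in an 11-point qHTS series for 48 h at 37C. Viability read as CellTiter-Glo luminescence.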

[9] = HEK293 12hr Apoptosis Induction qHTS against the NCATS CANVASS Library (AID 1347361)
In short: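 Luminescent caspase-3/7 signal, proportional to enzyme activity, was recorded from HEK293 cultures in DMEM + 10% FBS treated for 12 hours with titrated natural products (11 points). Doxorubicin (0.1nM - 4uM) served as control.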

[10] = UWB1.289-WTBRCA1 Cancer Cell Toxicity qHTS against the NCATS CANVASS Library (AID 1347354)
In short: as §2

[11] = G06 Cancer Cell Toxicity qHTS against the NCATS CANVASS Library (AID 1347368); further: nearly all actives have a fitted effect of over 60% in size; further: potency means the concentration at half of the fitted maximal effect
In short: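 G06 dog glioma cells, 500 per well, exposed 72 hr at 37C, 5% CO2 to compounds in an 11-point series. Cytotoxicity read as ATP content by CellTiterGlo luminescence.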

[12] = UWB1.289 Cancer Cell Toxicity qHTS against the NCATS CANVASS Library (AID 1347347); further: nearly all actives have a fitted effect of over 60% in size; further: potency means the concentration at half of the fitted maximal effect
In short: as §1

[13] = Panc-1005 Cancer Cell Toxicity qHTS against the NCATS CANVASS Library (AID 1347349); further: nearly all actives have a fitted effect of over 60% in size; further: potency means the concentration at half of the fitted maximal effect
In short: as §1

[14] = KB-3-1 Cancer Cell Toxicity qHTS against the NCATS CANVASS Library (AID 1347366); further: nearly all actives have a fitted effect of over 75% in size; further: potency means the concentration at half of the fitted maximal effect
In short: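 Cytotoxicity toward KB-3-1 cells (500/well, DMEM + 10% FBS) was scored by CellTiter-Glo luminescence following 72 hr exposure at 37C, with bortezomib titrated as control.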

[15] = Vero-766 cells viability qHTS against the NCATS CANVASS Library: Counterscreen for Zika virus inhibition assay (AID 1347394); further: nearly all actives have a fitted effect of over 60% in size; further: potency means the concentration at half of the fitted maximal effect
In short: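 Counterscreen for toxicity: Vero 766 cells exposed 72 h to an 11-point compound series, viability by CellTiter-Glo.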

[16] = SDT Cancer Cell Toxicity qHTS against the NCATS CANVASS Library (AID 1347365); further: nearly all actives have a fitted effect of over 60% in size; further: potency means the concentration at half of the fitted maximal effect
In short: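 SDT dog glioma cells (500/well) exposed to an 11-point compound series for 72 hr at 37C, 5% CO2. Cytotoxicity read as ATP content by CellTiterGlo luminescence; bortezomib titration as control.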

Measured: Potency

C/C(=C\[C@@H](C)CC/C=C/CC/C=C/C(=O)O)[C@H](O)[C@H](C)C(=O)CCCC1CC(=O)NC(=O)C1
active: [1] 6.68 µM
inactive: [2] | [3] | [4] | [5] | [6] | [7] | [8]

COc1ccc([C@@H]2c3cc4c(cc3C[C@H](C)C2C)OCO4)cc1OC (some centres not stated)
inactive: [2] | [3] | [9]
active: [8] 27 µM

COc1ccc([C@@H]2c3cc4c(cc3C(=O)[C@H](C)C2C)OCO4)cc1OC (some centres not stated)
inactive: [2] | [4] | [10] | [11] | [7]

C[C@H](c1cnc(N)[nH]1)c1ccc(O)c2[nH]cc(-c3cnc(-c4c[nH]c5ccccc45)c(=O)[nH]3)c12
not listed: [1] | [6] | [9] | [11] | [16]
inactive: all other assays above

O[C@H]1C=C2[C@H]3CN(Cc4cc5c(cc43)OCO5)[C@H]2C[C@@H]1O
active: [16] 7.43 µM | [14] 13.2 µM | [11] 6.62 µM | [6] 5.29 µM | [7] 38.4 µM
inactive: [9]

C/C(=C\[C@H](C)C(=O)/C=C/CC1CC(=O)NC(=O)C1)[C@@H]1OC(=O)CCCC/C=C/[C@H](O)[C@@H](O)[C@@H]1C
active: [1] 18.8 µM | [13] 14.9 µM | [16] 13.2 µM | [11] 5.9 µM
inactive: [10] | [9] | [5] | [6] | [7]

C=C1C[C@H]2O[C@@H]3[C@@H]4[C@H](CC[C@@](C)(O)[C@@H]42)[C@H](C)COC3(C)[C@@H](OC(=O)CCCCCCC)CC1=O (some centres not stated)
active: [12] 18.8 µM | [2] 18.8 µM | [16] 23.5 µM | [11] 5.9 µM | [7] 48.4 µM

C[C@H](CCC(O)C(C)(O)CO)[C@@]1(O)CC[C@@]2(C)C3=C(CC[C@@]21C)[C@@]1(C)CCC(OC(=O)CCC(=O)O)C(C)(C)[C@@H]1CC3 (some centres not stated)
inactive: [2] | [13] | [3] | [4] | [10] | [16] | [5] | [7]
active: [15] 29.5 µM
